Bioassay records from PubChem BioAssay.
MITF inh: inhibitors of MITF. AID 2240. inhibition, % (no concentration beside the values). TRPM1 promoter luciferase, luminescence, 24 h. 37,000 compounds, 0.28% hits; in the data active = inhibition above about 85%;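 note: human melanocyte line stably carrying TRPM1 promoter luciferase reporter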
Hedgehog inh: blocks Sonic Hedgehog signaling. 22,000 compounds, 2.1% hits. Shh-LIGHT2 Gli-luciferase reporter, 30 h. inhibition, % (concentration not given with the values);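 active = mean inhibition across valid replicates above about 65%, limit read from the data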;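 note: pathway switched on by Shh-conditioned medium diluted 1 in 25 in low serum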
A number is an active result; – = inactive; ? = inconclusive; · = no result given; ! = repeats disagree. Shown is part of a subset that was picked to be rich in hits.

SMILES | MITF inh | Hedgehog inh
Cc1nc(C2C(=O)c3ccc(O)c(O)c3OC2C(F)(F)F)cs1 (stereo unspecified) | – | –
Cc1ccc(S(=O)(=O)N(C)C[C@@H]2Oc3c(NC(=O)Nc4ccc5c(c4)OCO5)cccc3C(=O)N([C@@H](C)CO)C[C@H]2C)cc1 | – | –
COc1ccc2c(=O)cc(-c3ccccc3)oc2c1 | – | –
O=C(CCSc1nc2ccccc2s1)Nc1ccccc1Cl | 86.2 | ·
C[C@@H]1CN([C@@H](C)CO)C(=O)c2cccc(NC(=O)Nc3ccc(C(F)(F)F)cc3)c2O[C@@H]1CN(C)S(=O)(=O)c1ccc(Cl)cc1 | 87 | ?
CCC(=O)NC(c1ccco1)c1cc(Cl)c2cccnc2c1O (stereo unspecified) | – | 104
O=C(CCCCc1ccc(O)cc1)CCc1ccc(O)cc1 | – | –
N#CC1=C(N)C(C#N)(C#N)C(c2ccccc2)C2=C1CCCC2 (stereo unspecified) | – | –
C[C@H](CO)N1C[C@H](C)[C@@H](CN(C)Cc2ccc(Cl)c(Cl)c2)Oc2c(NS(=O)(=O)c3ccc(F)cc3)cccc2C1=O | – | –
COC(=O)C1=CO[C@@H](O[C@@H]2O[C@H](CO)[C@@H](O)[C@H](O)[C@H]2O)[C@H]([C@H](C)OC(C)=O)[C@@H]1CC(=O)O | – | –
C[C@H]1CN([C@@H](C)CO)C(=O)Cc2cc(NC(=O)Nc3ccc(C(F)(F)F)cc3)ccc2O[C@H]1CN(C)C(=O)Nc1ccc2c(c1)OCO2 | – | –
CCOC(=O)c1c(CN2CCCCC2)n(-c2ccccc2)c2ccc(OC(C)=O)cc12 | – | –
Cc1ccc(S(=O)(=O)N(C)C[C@H]2Oc3c(NC(=O)NC4CCCCC4)cccc3C(=O)N([C@@H](C)CO)C[C@H]2C)cc1 | – | –
COc1cccc(C(=O)NC(c2ccc(Cl)cc2)c2c(O)ccc3ccccc23)c1 (stereo unspecified) | 101.5 | ·
Cc1nc(SC2CCCCN(C(=O)c3ccc(Cl)cc3)C2=O)c2c3c(sc2n1)CCCC3 (stereo unspecified) | – | –
CC(C)S(=O)(=O)c1cscc1NC(=O)c1ccc(-c2cc(C(F)(F)F)nn2C)s1 | – | –
CCC(=O)[C@@]1(C)[C@H](C)C[C@H]2[C@@H]3CCC4=CC(=O)C=C[C@]4(C)[C@H]3[C@@H](O)C[C@@]21C | – | 65
CSc1nc(C)nc(N/C=C(\C#N)S(=O)(=O)c2ccc(C)cc2)n1 | – | ·
O=C(NC1CCN(C(=O)c2ccc(Cl)cc2Cl)CC1)c1ccccc1 | – | –
O=C1c2ccccc2-[n+]2ccc3c([nH]c4ccccc43)c21 | 107.8 | ?
COc1ccc([N+](=O)[O-])cc1NC(=O)COc1ccc(Cl)cc1Br | – | ·
CCn1c(SCC(=O)c2ccc(OC)cc2)nnc1-c1ccc(Cl)cc1 | – | ·
CC(=O)OC[C@]12[C@H](OC(C)=O)[C@H](OC(C)=O)[C@@H]3[C@@H](OC(C)=O)[C@@]14O[C@@]3(C)COC(=O)c1ncccc1CC[C@H](C)C(=O)O[C@@H]([C@H](O)[C@@H]2OC(=O)c1ccccc1)[C@]4(C)O | – | –
COc1ccc(C(=O)Nc2ccc(Cl)cc2)cc1S(=O)(=O)Nc1ccc(Cl)cc1 | – | –
CC1(C)C(=O)[C@@H]2C[C@@]3(O)C4=CC(=O)O[C@@H](c5ccoc5)[C@]4(C)CCC3[C@@](C)(C2=O)[C@H]1CC(=O)O (stereo partly specified) | – | –
SMILES | MITF inh | Hedgehog inh
Oc1c(C(c2ccncc2)N2CCCC2)ccc2cccnc12 (stereo unspecified) | – | –
O=C(Nc1ccc(-c2ccccc2)cc1)C1CC1c1ccccc1 (stereo unspecified) | – | –
CCN(CC)c1ncc2c(=S)[nH]c(=S)[nH]c2n1 | – | –
COC(=O)c1ccccc1NC(=O)Cn1cnc2sc(C)c(C)c2c1=O | – | ·
C=CCNC(=O)CSc1nccc(-c2sc3sc(Br)c(C)c3c2C)n1 | – | –
O=C(c1ccccc1)c1ccc(-c2ccccc2)cc1 | – | –
Cc1ccc(-c2nc3ccccc3[nH]2)cc1NC(=O)COc1ccccc1[N+](=O)[O-] | 85.6 | ·
Cc1ccc(S(=O)(=O)N(C)C[C@@H]2Oc3c(NC(=O)Nc4ccccc4)cccc3C(=O)N([C@@H](C)CO)C[C@H]2C)cc1 | – | –
C[C@H]1CN([C@@H](C)CO)C(=O)c2cccc(NC(=O)Nc3ccc4c(c3)OCO4)c2O[C@H]1CN(C)S(=O)(=O)c1ccc(F)cc1 | – | 101
O=[n+]1cc(-c2ccccc2)n([O-])c2c1CCCC2 | – | –
COc1c2c(cc3oc(=O)ccc13)OC(C)(C)C=C2 | – | –
Cc1c(O)cc(O)c2c1OC(c1ccccc1)CC2=O (stereo unspecified) | – | –
O=C(c1cccs1)N1N=C2c3ccccc3CCC2C1c1ccccc1Cl (stereo unspecified) | – | ·
Cc1noc(C)c1NC(=O)N(C)C[C@@H]1Oc2ccc(NC(=O)CCN3CCOCC3)cc2CC(=O)N([C@H](C)CO)C[C@H]1C | – | –
CS(=O)(=O)N(CC(=O)NC1CCCCC1)c1ccc2c3c(cccc13)CC2 | – | ·
C[C@H](CO)N1C[C@H](C)[C@H](CN(C)Cc2ccc(Cl)c(Cl)c2)Oc2c(NS(=O)(=O)c3ccc(F)cc3)cccc2C1=O | – | 85.5
CCc1cc(C(c2ccc(Cl)cc2)N2CCN(CCO)CC2)c(NC(=O)c2ccccc2)s1 (stereo unspecified) | – | 81
Cn1c(=N)n(CCCOc2ccc(F)cc2)c2ccccc21 | – | –
O=C1C(SCCO)=C(SCCO)C(=O)c2ccccc21 | 103 | 104
C[C@@H]1CN([C@@H](C)CO)C(=O)Cc2cc(NC(=O)C3CCCCC3)ccc2O[C@@H]1CN(C)Cc1ccc(Oc2ccccc2)cc1 | – | ?
COc1ccc2oc(-c3cccc(NC(=O)COc4ccc(Cl)cc4)c3)nc2c1 | – | ·
CC(C)NC(=O)N(C)C[C@H]1Oc2c(NC(=O)NC3CCCCC3)cccc2C(=O)N([C@H](C)CO)C[C@H]1C | – | 69
O=C(O)c1ccc(NS(=O)(=O)c2cc3c4c(cccc4c2)C(=O)NC3=O)cc1 | – | –
C[C@@H]1CN([C@@H](C)CO)C(=O)c2cc(NC(=O)C3CC3)ccc2O[C@H]1CN(C)S(=O)(=O)c1ccc(Cl)cc1 | – | 67
CC(Oc1ccc(Br)cc1)C(=O)Nc1ccccc1[N+](=O)[O-] (stereo unspecified) | – | ·
SMILES | MITF inh | Hedgehog inh
CC(=O)Nc1ccc(C(=O)CSc2nc3ccccc3n2C)cc1 | – | ·
O=C(COc1cccc(C(F)(F)F)c1)NCc1cccnc1 | – | ·
CCc1cc(O)c(C)c(O)c1C=O | · | –
Cc1ccc(S(=O)(=O)N(C)C[C@H]2Oc3ccc(NC(=O)Nc4ccc(C(F)(F)F)cc4)cc3C(=O)N([C@@H](C)CO)C[C@H]2C)cc1 | 99.9 | –
Cc1ccc(S(=O)(=O)N(C)C[C@@H]2Oc3c(NC(=O)C4CCCCC4)cccc3C(=O)N([C@H](C)CO)C[C@@H]2C)cc1 | – | 70.4
C[C@H]1CN([C@@H](C)CO)C(=O)c2cccc(NC(=O)C3CCCCC3)c2O[C@H]1CN(C)S(=O)(=O)c1ccc(F)cc1 | – | 81.6
C[C@@H]1CN([C@@H](C)CO)C(=O)c2cc(NC(=O)C3CC3)ccc2O[C@@H]1CN(C)S(=O)(=O)c1ccc(Cl)cc1 | – | –
Cc1ccc(S(=O)(=O)/C(C#N)=C/Nc2cc(C(F)(F)F)cc(C(F)(F)F)c2)cc1 | – | 101
CCC(=O)OC1(C(=O)CCl)[C@@H](C)C[C@H]2[C@@H]3CCC4=CC(=O)C=C[C@]4(C)[C@@]3(F)[C@@H](O)C[C@@]21C (stereo partly specified) | – | –
N#C/C(=C\c1ccc(O)c(O)c1)C(=O)NCCCc1ccccc1 | – | 86
O=C(NCc1ccccc1)c1nc2ncccn2n1 | – | –
CS(=O)(=O)c1sc(NC(=O)Nc2ccc(Cl)cc2)c2c1C=CCC2 | – | 106
CCOc1ccc(Nc2nc3cc(C)ccc3cc2C)cc1 | – | –
Cc1noc(C)c1S(=O)(=O)Nc1cccc2c1O[C@H](CN(C)S(=O)(=O)c1ccc(Cl)cc1)[C@H](C)CN([C@@H](C)CO)C2=O | – | –
Cc1ccc(-c2nc3ccccc3[nH]2)cc1NC(=O)COc1cccc([N+](=O)[O-])c1 | – | ·
c1coc(CNc2ncnc3c2sc2nc(N4CCOCC4)c4c(c23)CCC4)c1 | – | ·
